# Assay outcomes from PubChem BioAssay.
# In the library only some 1.8% were active in any assay of this set; here they are far more common.
# F508del corr = correctors of CFTR F508del function in bronchial epithelial cells; CFBE cells, YFP halide quenching; stimulated with forskolin plus potentiator P3; % fluorescence drop versus neutral controls; activity (quench increase), % at 7.58 µM; actives 0.36% (n = 350,000); AID 720511;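 active means mean added fluorescence quench of at least 8% versus neutral control, with both replicates also reaching 8%; inconclusive means only one of the mean or replicate conditions met; inactive means mean below 8% and not both replicates reaching 8%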;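 further: cells transiently co-express mutant CFTR-F508del with the halide-sensitive YFP; corrector assay measuring rescue of mutant channel to the surface after 24 h compound exposure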
# EWS-Fli block = inhibitors of EWS/Fli oncoprotein transcriptional activity. A673 NR0B1-luciferase reporter, viability-normalised. inhibition, % at 12.6 µM. actives 0.67% (n = 350,000). AID 651661;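 active means mean inhibition of at least 50% after viability correction, with every replicate also passing that limit; inconclusive means mean reaches 50% but only one of two replicates passes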;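 further: firefly luciferase signal divided by Alamar Blue viability fluorescence both relative to DMSO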
# LGR2 antag = blocks bursicon-induced cAMP signaling via Drosophila LGR2 | HEK293 LGR2, CRE-luciferase, bursicon-stimulated, 4 h | actives 0.35% (n = 380,000) | inhibition, % at 9.99 µM;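 active means drop in luminescence signal, shown as inhibition above about 50% in the replicate tests, limit read from the data, passing the limit was not always enough; inconclusive means probably only some replicates passing the limit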;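 further: agonist challenge used bursicon conditioned medium at about half maximal strength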
# PAX8 inh HTS = PAX8 transcriptional activity inhibition; RMG-I TPO-luciferase reporter, SteadyGlo, 24 h; inhibition, % at 12.6 µM; actives 1.2% (n = 360,000); AID 652154;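 active means mean replicate inhibition at least 60% with every replicate also reaching 60%; inconclusive means only one of the two criteria is met; inactive means mean below 60% and not all replicates reaching 60%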;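 further: luciferase light reporting Pax8 driven TPO promoter activity; plate controls were median of neutral control wells for no effect and mitoxantrone controls for full effect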
# Starred values were filed as active, the others as inactive; ? = inconclusive; · = no result shown.
SMILES,F508del corr,EWS-Fli block,LGR2 antag,PAX8 inh HTS
CCOc1cc(/C=N/NC(=O)CN2CCCCC2)ccc1OCc1cccc(Cl)c1,·,·,-5,-10
Cc1nc(N2CCCCC2)c2c(-c3cccs3)csc2n1,-2,11,5,2
O=C(COC(=O)c1cccc(S(=O)(=O)NCc2ccccc2)c1)c1ccc2c(c1)OCCO2,0,9,7,1
Cc1cccc(N2C(=O)CC(n3ccnc3)C2=O)c1C (configuration not stated),2,-5,-8,-9
O=C(C[C@@H]1CC[C@H]2[C@@H](COC[C@H](O)CN2S(=O)(=O)c2cccc(Cl)c2)O1)Nc1ccc(-c2ccccc2)cc1,3,4,-4,67*
O=C(N[C@H]1CC[C@@H](CC(=O)N2CCc3ccccc3C2)O[C@H]1CO)C1CCOCC1,0,4,-4,-14
CCN1CCN(c2nc(-c3cccs3)nc3ccccc23)CC1,-2,-14,-11,134*
S=c1[nH]c2cc(Cl)ccc2s1,-2,11,-12,·
COc1cc(C(=O)Nc2ccc3c(c2)N(C(=O)CN2CCN(C)CC2)c2ccccc2CC3)cc(OC)c1OC,2,6,-13,-9
O=C1C=CC(=O)c2c(O)c(N3CCN(CCO)CC3)c(Cl)c(O)c21,-8,38,-23,-10
C[C@@H]1CN([C@H](C)CO)S(=O)(=O)c2ccc(C#Cc3ccncc3)cc2O[C@H]1CN(C)C(=O)Nc1ccc2c(c1)OCO2,-1,19,12,91*
COc1cc(C)ccc1S(=O)(=O)NC(=O)C1(C)CCN1C(=O)c1ccc(C(F)(F)F)nc1C (configuration not stated),4,4,-1,4
Cc1noc(C)c1S(=O)(=O)Nc1ccc2c(c1)C(=O)N([C@H](C)CO)C[C@H](C)[C@H](CN(C)C(=O)Nc1ccc(C(F)(F)F)cc1)OCCCC[C@H](C)O2,1,0,-6,68*
CCOC(=O)c1cccc(NC(=O)/C=C/c2ccc([N+](=O)[O-])cc2)c1,·,60*,6,7
COc1ccccc1C(=O)NNC(=S)NC(=O)c1cc(OC)c(OC)c(OC)c1,-2,22,14,63*
O=C(N/N=C/c1ccccn1)c1cccc([N+](=O)[O-])c1,-2,-4,22,-11
CCCCn1cnc2c(c(CC#N)nn2-c2ccccc2)c1=N,9.4*,4,-55,32
O=C(O)c1ccc(NCc2cccc(Br)c2)cc1,·,·,-9,13
CC(=O)C(=Cc1cc(C)n(-c2ccccc2)c1C)C(C)=O,1,-13,-1,0
C[C@@](Cc1ccc(O)c(O)c1)(NN)C(=O)O,8.4*,10,-17,-15
O=C(Nc1ccc(F)cc1)N1CC(=O)N2[C@@H](CO)[C@H](c3ccc(-c4ccc(F)cc4)cc3)[C@@H]2C1,-1,-3,19,101*
CCCCc1ccc(-c2ccc(Br)cc2)nc1,-1,31,34,·
Cc1cc(C(=O)NNC(=O)C2CCCC2)c(C)o1,-2,-5,-12,10
CC(=O)Nc1ccc(Cl)cc1-c1ccccc1,1,5,-17,-20
O=C(CCc1ccccc1)NNC(=O)Nc1ccc(F)c(Cl)c1,0,6,24,-11
SMILES,F508del corr,EWS-Fli block,LGR2 antag,PAX8 inh HTS
CC12C(=O)N(c3nccs3)C(=O)C1(C)C1CCC2O1 (configuration not stated),0,8,-7,-10
O=C(Nc1ccccc1)c1cc(C2CCCN(C(=O)C/C=C/c3ccccc3)C2)on1 (configuration not stated),1,-15,-40,-21
CCOC(=O)c1sc(NC(=O)c2ccccc2OC)nc1C,1,86*,12,-75
O=C(Nc1ccncc1)c1ccc2ccccc2c1,3,-64,-51,-44
CCC(=O)NC(c1cccs1)c1ccc2cccnc2c1O (configuration not stated),-9,16,11,66*
CCCCN1CC(COCc2ccccc2)Oc2cccc(NCc3cc(OC)c(OC)c(OC)c3)c2S1(=O)=O (configuration not stated),4,7,4,30
C[C@@H]1CN([C@@H](C)CO)C(=O)c2cc(NC(=O)Nc3ccc(C(F)(F)F)cc3)ccc2O[C@@H](C)CCCCO[C@H]1CN(C)Cc1ccccc1,0,22,0,66*
CCN(CC)c1ccc(C2C3CCCCC3(O)CCN2C(=O)c2cccs2)cc1 (configuration not stated),·,·,-10,12
COc1ccc(OC)c(NC(=O)c2nc(S(=O)(=O)Cc3ccccc3)ncc2Cl)c1,-6,·,16,53
CC1(Oc2cccc(F)c2)CCN(Cc2ccc3ccccc3c2)C1 (configuration not stated),0,4,3,-21
Cc1noc(C)c1S(=O)(=O)Nc1ccc2c(c1)C(=O)N([C@@H](C)CO)C[C@H](C)[C@H](CN(C)C(=O)Nc1ccc(C(F)(F)F)cc1)OCCCC[C@H](C)O2,2,-12,40,89*
C[C@@H]1CN([C@H](C)CO)C(=O)c2cc(NS(=O)(=O)c3ccc(F)cc3)ccc2O[C@@H](C)CCCCO[C@H]1CN(C)Cc1ccccc1,-2,5,-3,77*
O=Cc1cn(-c2ccccc2)nc1-c1ccccc1,-2,-44,-52,-47
N#C/C(=C\c1cccn1-c1ccccc1)C(=O)NC1CCCCC1,·,62*,·,21
O=C(NCCCN1CCCC1=O)c1cc(S(=O)(=O)N2CCOCC2)c(Cl)cc1Cl,17*,2,-12,-15
C/C(=N\Nc1nc2ccccc2[nH]1)c1ccccn1,2,22,23,68*
COc1ccc(-c2ccc3c(c2)[C@H]2[C@H](CCN2S(=O)(=O)c2ccccc2C)[C@H](CO)N3C)cc1,1,12,19,69*
Cc1ccc(Cl)cc1N1CCN(C(=O)c2cn(C)c(=O)c3c2c2ccccc2n3C)CC1,10*,54*,7,·
COC(=O)CN(C(=O)CSc1nnc(-c2cccc(OC)c2)o1)c1ccc(OC)cc1,·,·,-1,·
Cc1csc(NC(=O)CSc2nnc(-c3ccc(Cl)cc3)n2N)n1,·,·,-8,·
O=[N+]([O-])c1ccc(N=Nc2ccc(O)cc2O)cc1,·,·,·,81*
C=CCc1cc(C)ccc1OCCOCCC(C(=O)OCC)C(=O)OCC,1,3,4,79*
COc1ccc(C(=O)O/N=C(\N)c2ccccc2)c(OC)c1,·,71*,82*,35
C[C@@H]1CCCCO[C@@H](CN(C)Cc2ccncc2)[C@@H](C)CN([C@H](C)CO)C(=O)c2cc(NC(=O)NC3CCCCC3)ccc2O1,1,1,-6,7
COc1ccc(-c2ccc3n(c2=O)C[C@@H]2[C@@H](CO)[C@H](C(=O)NC4Cc5ccccc5C4)N[C@H]32)cc1,-5,-5,6,66*
SMILES,F508del corr,EWS-Fli block,LGR2 antag,PAX8 inh HTS
COc1ccc(C(=O)NNC(=O)CCC(=O)Nc2ccc(C)cc2C)cc1,-2,6,6,-1
COC(=O)CN1C(=S)N(C)C(=O)C1CC(=O)Nc1ccccc1 (configuration not stated),-3,-5,-5,115*
COc1ccc(CN(C)C[C@@H]2OCCCC[C@H](C)Oc3ccc(NC(=O)Nc4cccc5ccccc45)cc3C(=O)N([C@@H](C)CO)C[C@@H]2C)cc1,-1,65*,6,7
CNC(=O)C[C@H]1C(=O)N(c2ccc(OC)cc2)C[C@@H]1C,2,-5,1,8
S=C1SCN(Cc2cccnc2)CN1Cc1cccnc1,-1,29,19,93*
Cc1cc(C2=NNC(=NC3CCCCC3)SC2)c(C)n1-c1c(C)n(C)n(-c2ccccc2)c1=O,-2,8,·,8
